In PubChem BioAssay (NCI):
“And” between values parts separate entries of the source, which are not always exact repeats. Equal entries are not always repeated. This is part of a sample that, as a whole, favours compounds with a hit. Of some 83,000 tested, about 20% had one in any assay.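 Step 1: grow cells in 96-well plates. Step 2: add test compound at a single concentration. Step 3: incubate 48 h. Step 4: record percent growth.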 Some structures have more than one record in an assay (separate samples or runs), and their calls can disagree. The source made the active and inactive calls. Rule for the calls: active = growth percent below 10; inactive = the rest.

Tested on: HL-60(TB) leukemia
Test: NCI-60 one-dose screen, 48 h (100 = growth as untreated, 0 = no growth, -100 = all killed)
Conditions: 10 µM unless noted

Structure (SMILES) | growth
O=C(Nc1nn(-c2ccc(Cl)cc2Cl)nc1-c1ccccc1)c1ccccc1 | 83.8% (inactive)
COc1cccc(-c2nc3occn3c2-c2ccnc(NCCCNS(=O)(=O)c3cccc(F)c3)n2)c1 | 112% (inactive)
OC(c1ccccn1)C(O)c1ccccn1 (stereo not given) | 97.3% (inactive)
Cc1nc2cncc(C#Cc3cncc(C(=O)Nc4ccc(CN5CCN(C)CC5)c(C(F)(F)F)c4)c3)c2nc1C | -8.15% (active)
O=C(NCCCN1CCOCC1)c1cccc(N2C(=O)/C(=C/c3ccc(F)cc3)SC2=S)c1 | 99.6% (inactive)
CCCCc1ccc(Nc2ccc(Nc3ccc(CCCC)cc3S(=O)(=O)O)c3c2C(=O)c2ccccc2C3=O)c(S(=O)(=O)O)c1 | 96% (inactive)
COc1ccc(/C=C/C(=O)O)cc1OC | 103% (inactive) and 102% (inactive)
CC(=O)N1N=C(c2ccc(Cl)cc2)CC1c1cn(-c2ccccc2)nc1-c1ccc([N+](=O)[O-])cc1 (stereo not given) | 121% (inactive)
Nc1ccccc1NC(=O)CCCCC(=O)Nc1ccc2c(c1)/C(=C/c1ccc[nH]1)C(=O)N2 | 89.6% (inactive)
COc1ccc(-c2n[nH]nc2-c2cc(OC)c3c(c2OC)OCO3)cc1 | -23.2% (active)
O=C(Nc1cccc2[nH]c(C(F)(F)F)nc12)c1cc(Cl)ccc1Cl | 36.4% (inactive)
N#Cc1cccc(NC(=O)c2oc3ccccc3c2-c2cnn(-c3ccccc3)c2)c1 | -22.2% [50 µM] (active)
CCN(CC)CCNC(=O)c1c(C)[nH]c(/C=C2\C(=O)Nc3cc(NC(=O)NC(=O)c4ccc(OC)cc4F)ccc32)c1C | 95.9% (inactive)
COCCn1cc(-c2nc(-c3cccnc3)cs2)c2cc(F)ccc21 | 93.4% (inactive)
C=CCN(CCOC(=O)c1ccc([N+](=O)[O-])cc1)CCOC(=O)c1ccc([N+](=O)[O-])cc1 | 88.1% (inactive)
COc1c(Cl)cc(Cl)c2ccc(C=C3C(=O)NC(=S)NC3=O)nc12 | 102% (inactive)
O=[N+]([O-])c1ccc2c(N=Nc3ccc4ccccc4c3O)c(O)cc(S(=O)(=O)O)c2c1 | 108% (inactive)
COc1ccc(CN2C(=O)/C(=C\c3cc(OC)c(OC)c(OC)c3)c3ccccc32)cc1 | -16.2% (active)
COc1cc(-c2nn(-c3ccc(NC(=O)NCCCNC(=O)c4ccccc4)cc3)cc2-c2ccncc2)ccc1Cl | -0.104% (active)
O=C(O)c1ccc(CNS(=O)(=O)c2ccc3ccccc3c2)cc1 | 68.1% (inactive)

Structure (SMILES) | growth
CSc1ccc(/C=C2\C=C(CC(=O)NCc3ccc(C(=O)c4ccccc4)cc3)c3cc(F)ccc32)cc1 | -30.3% (active)
CCOC(=O)c1cc2c(n1Cc1ccccc1)-c1oncc1CCC2 | 33.9% (inactive)
COC(=O)c1ccc(NC(=O)CSc2nc3ccccc3c(=O)n2-c2ccccc2)cc1 | 93.2% (inactive)
O=C(Nc1ccc(C2=NCCCN2)cc1)Nc1ccc(C2=NCCCN2)cc1 | 87.4% (inactive)
COc1ccccc1C1OC2=Nc3cc(C)c(C)cc3NC2C1=O (stereo not given) | 102% (inactive)
Nc1nc(=S)c2ncn(C3OC(COC(=O)c4ccc(Cl)cc4)C(OC(=O)c4ccc(Cl)cc4)C3OC(=O)c3ccc(Cl)cc3)c2[nH]1 (stereo not given) | 93.7% (inactive)
COc1ccc(C(=O)N2NC(=O)/C(=C/c3ccccc3F)N=C2c2ccccc2)cc1 | 93.9% (inactive)
NNCCc1ccccc1 | 107% (inactive) and 98.2% (inactive)
O=C(Nc1ccc(-c2nc(N3CCOCC3)c3cccn3n2)cc1)Nc1cccnc1 | 12% (inactive)
O=Nc1ccc(NO)c2ccccc12 | 108% (inactive) and 26.9% (inactive)
CC(C)(C)n1cc(-c2ccnc(NCCNS(=O)(=O)c3ccc(C(F)(F)F)cc3)c2)c(-c2cccc(O)c2)n1 | 29.3% (inactive)
CC1=C(/C=C/C(C)=C/C=C/C(C)=C/C=N/NC(=S)NC(=S)N/N=C/C=C(C)/C=C/C=C(C)/C=C/C2=C(C)CCCC2(C)C)C(C)(C)CCC1 | 11.7% (inactive) and -28.1% (active)
CC(C)(C)Nc1c(-c2cccs2)nc2ncccn12 | 66.6% (inactive)
CS(=O)(=O)c1nccc(-c2c(-c3cccc(OCCc4ccccc4)c3)nc3sccn23)n1 | 99.4% (inactive)
O=C(Nn1c2c(sc1=Nc1ccccc1)C(=O)c1ccccc1C2=O)c1cc2ccc1CCc1ccc(cc1)CC2 | 91.6% (inactive)
COc1cc(C(=O)/C=C/c2c[nH]c3ccccc23)cc(OC)c1OC | -12% (active)
CSc1nc2sc3c(c2c(=O)n1-c1ccc([N+](=O)[O-])cc1)CCCCC3 | 97.7% (inactive)
C/C=C\COc1cc(C)c(Cl)cc1Cl | 105% (inactive)
CC/C=C\C[C@H](O)C/C=C1/C(=O)C(Cl)=C[C@@H]1C/C=C\CCCC(=O)O | 19.4% (inactive)
O=C(Nc1nc2c(s1)CCc1c-2c(Br)n(Cc2ccccc2)c1Br)c1ccccc1 | 84.3% (inactive)
